Results on seven molecules are retold here after PubChem BioAssay (NCI).

Among the test systems are DU-145 prostate; K-562 leukemia; MALME-3M melanoma; MDA-MB-231 breast; RXF 393 renal; SF-268 CNS; SF-295 CNS; SF-539 CNS; UACC-257 melanoma; M14 melanoma; HCT-15 colon; HT29 colon; SNB-75 CNS; SNB-19 CNS; U251 CNS; PC-3 prostate; SK-MEL-5 melanoma; UACC-62 melanoma; LOX IMVI melanoma; SK-MEL-28 melanoma.
What all share (test): NCI-60 one-dose screen, 48 h (100 = growth as untreated, 0 = no growth, -100 = all killed)
Holding throughout (conditions): 10 µM unless noted

This is part of a sample that, as a whole, favours compounds with a hit. Of some 83,000 tested, about 20% had one in any assay.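 Values shown are percent growth following 48 h exposure of cells in 96-well plates to a single concentration of compound; below 10 was considered active.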 Values without a mark were called inactive. The source made the active and inactive calls.

As for `NC(N)=NCCCCCNc1noc(Cc2c[nH]c3cc(Br)ccc23)n1`, the growth in the experiment on DU-145 prostate was 92.8%; in the experiment with K-562 leukemia, 86.4%; in the experiment with MALME-3M melanoma it was 47.8%; with MDA-MB-231 breast, 69.4%; with RXF 393 renal, 78.3%; in the experiment on SF-268 CNS, 33.3%. Further, the growth was 80.2% in the experiment with SF-295 CNS; 71.8% in the experiment on SF-539 CNS; 65.7% in the experiment on UACC-257 melanoma; 73.6% in the experiment on M14 melanoma; 102% in the experiment with HCT-15 colon; 73.7% with HT29 colon. For the same molecule, the growth is 37.6% in the experiment on SNB-75 CNS; 37.5% with SNB-19 CNS; 21.6% in the experiment on U251 CNS; 31.8% with PC-3 prostate; 68.1% with SK-MEL-5 melanoma; 56.1% in the experiment on UACC-62 melanoma. In addition, the figures for the growth in the experiment with LOX IMVI melanoma and in the experiment on SK-MEL-28 melanoma were 70.5% and 86.9%, respectively.

For `N#CSCC1CC(O)(c2ccccc2)CC(c2ccc(F)cc2)O1` (stereo not given), the growth is -27.8% (active) in the experiment with DU-145 prostate; 20.7% with K-562 leukemia; 29.1% with MALME-3M melanoma; -1.42% (active) in the experiment on MDA-MB-231 breast; -35.3% (active) with RXF 393 renal; -26.3% (active) in the experiment with SF-268 CNS. In addition, the growth is -17.2% (active) with SF-295 CNS; 21% with SF-539 CNS; 69.1% with UACC-257 melanoma; -35.6% (active) with M14 melanoma; 16.5% with HCT-15 colon; -0.0912% (active) in the experiment on HT29 colon. Besides, the growth with SNB-75 CNS was -25.8% (active); in the experiment on SNB-19 CNS, 31.9%; in the experiment on U251 CNS, -51.2% (active); with PC-3 prostate, 25.8%; with SK-MEL-5 melanoma, 22.1%; with UACC-62 melanoma, 11.4%. The growth was -46.8% (active) in the experiment on LOX IMVI melanoma and 43.9% with SK-MEL-28 melanoma.

With `O=C(CSc1nc2sc3c(c2c(=O)n1-c1ccccc1)CCCCC3)N/N=C/c1cccc([N+](=O)[O-])c1`, the growth in the experiment with DU-145 prostate is 16.5%; in the experiment on K-562 leukemia, 56.3%; in the experiment with MALME-3M melanoma it was 74.6%; with MDA-MB-231 breast, 51.1%; with RXF 393 renal, 61.5%; in the experiment with SF-268 CNS, 44.3%. Besides, the growth is 76.3% with SF-295 CNS; 0.0053% (active) with SF-539 CNS; 66.1% in the experiment on UACC-257 melanoma; 71.1% with M14 melanoma; 53.8% in the experiment on HCT-15 colon; 32.3% with HT29 colon. The growth with SNB-75 CNS is 6.05% (active); in the experiment with SNB-19 CNS, 83.6%; in the experiment on U251 CNS, 49.1%; in the experiment on PC-3 prostate, 38.5%; in the experiment with SK-MEL-5 melanoma, 67.6%; in the experiment with LOX IMVI melanoma, 76.5%. Besides, the growth in the experiment with SK-MEL-28 melanoma was 74%.

In the case of `C=C1CC[C@@H]2[C@](C)(COC(C)=O)[C@H](OC(C)=O)CC[C@@]2(C)[C@@H]1CC(Nc1ccc(S(=O)(=O)Nc2ncccn2)cc1)C1=CCOC1=O` (stereo not given in full), the growth in the experiment with DU-145 prostate was 14.9%; in the experiment with K-562 leukemia, 4.6% (active); in the experiment with MALME-3M melanoma, -4.93% (active); in the experiment with MDA-MB-231 breast it was -1.01% (active); in the experiment on RXF 393 renal, -70% (active); in the experiment on SF-268 CNS, 18.3%. For the same molecule, the growth with SF-295 CNS is 68%; in the experiment on SF-539 CNS it was -69% (active); with UACC-257 melanoma, 16.6%; with M14 melanoma, 4.76% (active); in the experiment with HCT-15 colon, -51.4% (active); in the experiment on HT29 colon it was -48.6% (active). Besides, the growth was 25.6% in the experiment on SNB-75 CNS; 36.7% in the experiment on SNB-19 CNS; -19% (active) in the experiment on U251 CNS; 15.1% in the experiment with PC-3 prostate; 24.1% with SK-MEL-5 melanoma; -79.8% (active) in the experiment on LOX IMVI melanoma. In addition, in the experiment with SK-MEL-28 melanoma, the growth is -17.7% (active).

`COc1cc(OCc2cccc(Br)c2C)cc(OC)c1C=O`: the growth in the experiment with DU-145 prostate is 91.3%; in the experiment on K-562 leukemia, 67%; with MALME-3M melanoma it was 114%; with MDA-MB-231 breast it was 95.2%; in the experiment with RXF 393 renal, 75.1%; in the experiment on SF-268 CNS it was 91.9%. The growth in the experiment with SF-295 CNS is 86.7%; in the experiment on SF-539 CNS, 91.9%; in the experiment on UACC-257 melanoma, 83%; in the experiment with M14 melanoma, 90.9%; in the experiment on HCT-15 colon, 80.6%; with HT29 colon, 75%. Moreover, the growth was 90.2% with SNB-75 CNS; 91.8% in the experiment on SNB-19 CNS; 87% with U251 CNS; 79.6% in the experiment on PC-3 prostate; 91.9% with SK-MEL-5 melanoma; 90.1% in the experiment on LOX IMVI melanoma. Also, the growth in the experiment with SK-MEL-28 melanoma is 99.5%.

On to `O=C(CSc1oc(-c2ccccc2)nc1S(=O)(=O)c1ccccc1)Nc1ccc(F)cc1`, for which the growth is 110% with DU-145 prostate; 75.4% with K-562 leukemia; 56.4% with MALME-3M melanoma; 75.6% with MDA-MB-231 breast; 90.5% in the experiment on RXF 393 renal; 85.7% in the experiment on SF-268 CNS. Further, the growth was 73.4% in the experiment on SF-295 CNS; 65.6% with SF-539 CNS; 92.5% in the experiment with UACC-257 melanoma; 90.2% in the experiment on M14 melanoma; 73.7% in the experiment with HCT-15 colon; 91.7% in the experiment on HT29 colon. Further, the growth in the experiment on SNB-75 CNS was 87.8%; with SNB-19 CNS, 93.5%; with U251 CNS it was 93.8%; in the experiment with PC-3 prostate, 52.7%; in the experiment with SK-MEL-5 melanoma, 78.8%; with LOX IMVI melanoma, 94%. For the same molecule, in the experiment with SK-MEL-28 melanoma, the growth was 98.4%.

On to `CC(C)c1ccc(C(=O)Nc2nc3ccc(O)c(CN(C)C)c3s2)cc1`, for which the growth in the experiment with DU-145 prostate is 63.1%; in the experiment on K-562 leukemia, 1.54% (active); in the experiment on MALME-3M melanoma, 71.4%; in the experiment on MDA-MB-231 breast, 44.8%; in the experiment on RXF 393 renal it was 97.4%; in the experiment on SF-268 CNS, 87.2%. In addition, the growth in the experiment with SF-295 CNS was 96.3%; in the experiment on SF-539 CNS, 69%; in the experiment with UACC-257 melanoma, 50.9%; in the experiment on M14 melanoma, 26.8%; in the experiment on HCT-15 colon, 20%; with HT29 colon it was 23.8%. In addition, the growth in the experiment with SNB-75 CNS was 107%; in the experiment on SNB-19 CNS it was 97.9%; in the experiment with U251 CNS it was 69.1%; in the experiment with PC-3 prostate, 83%; with SK-MEL-5 melanoma, 74.4%; in the experiment with LOX IMVI melanoma, 28.1%. Also, the growth with SK-MEL-28 melanoma is 96.1%.
